Data on eight compounds can be found in PubChem BioAssay (NCATS).

Several values for one entry are separate records, joined by “and”; a condition that tells them apart may be missing. Equal entries are not always repeated.

Experiment [1] is described as follows: qHTS profiling for inhibitors of Plasmodium falciparum (3D7) proliferation (AID 743322).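 Also: infected erythrocytes exposed to compound for 72 h before lysis; 100% = DMSO vehicle wells and 0% = 0.29 µM artemisinin.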 The settings on record: P. falciparum 3D7 proliferation; at 28.7 µM (top of the series). In short, it runs like this:
(§1)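 Parasite DNA was quantified by SYBR Green I fluorescence (ex 485, em 535 nm) after overnight lysis in saponin/Triton buffer at room temperature. Cultures at 0.3% parasitemia and 2.5% hematocrit were first exposed to compound for 72 h at 37 C; signals were normalised to artemisinin (0.29 uM) and vehicle wells.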

Experiment [2] in a line: qHTS profiling for inhibitors of Plasmodium falciparum (DD2) proliferation (AID 743323). The settings on record: lower = more inhibition; at 28.7 µM (top of the series). In short, it runs like this: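 Parasite DNA quantified by SYBR Green fluorescence (ex 485, em 535 nm) after saponin/Triton lysis and overnight dark incubation. Cultures: 0.3% parasitemia, 2.5% hematocrit, 72 h, 37 C; data scaled between DMSO and 0.29 uM artemisinin.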

Experiment [3] in a line: qHTS profiling of the MIPE4 collection as inhibitors of Plasmodium falciparum (3D7) proliferation (AID 743344).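 Also: scaled between DMSO vehicle wells and 0.29 µM artemisinin as full inhibition.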 The settings on record: P. falciparum 3D7 in erythrocytes, SYBR Green DNA fluorescence, 72 h; at 28.5 µM (top of the series) unless noted. In short, it runs like this:
as §1
In general terms: qHTS replaces the single test concentration by a dilution series.

Experiment [4] is described as follows: qHTS profiling of the MIPE4 collection as inhibitors of Plasmodium falciparum (DD2) proliferation (AID 743345). Conditions: P. falciparum Dd2 in erythrocytes, SYBR Green DNA, 72 h; at 28.5 µM (top of the series) unless noted. Put shortly:
as §1

Experiment [5] is described as follows: High-throughput drug toxicity screening in the BPDCN cell line Gen2.2 (AID 1224824).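 Also: cells exposed to compounds for 48 h before reading.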 The settings on record: Gen2.2 BPDCN cells; at 45.8 µM (top of the series) unless noted. Put shortly:
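Seed 500 exponentially growing Gen2.2 cells/well; add compounds by pin tool; incubate 48 h, 37 °C, 5% CO2; add CellTiter-Glo, 15 min RT; read luminescence. % activity vs DMSO (100%) and bortezomib (0%).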

The nature of experiment [6]: High-throughput drug toxicity screening in the BPDCN cell line Cal-1 (AID 1224825). The settings on record: Cal-1 BPDCN cell viability, qHTS; at 45.8 µM (top of the series) unless noted. Put shortly:
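Viability of the BPDCN line Cal-1 is measured as ATP-based luminescence (CellTiter-Glo) following 48 h incubation with compounds. Percent activity uses DMSO-treated wells as 100% and 9.2 uM bortezomib as 0%.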

Experiment [7] can be described thus: qHTS profiling of the MIPE4 collection as inhibitors of Plasmodium falciparum (DD2) proliferation (Rep 2) (AID 743346). The settings on record: P. falciparum Dd2 in erythrocytes, SYBR Green DNA, 72 h; at 28.5 µM (top of the series) unless noted. Put shortly:
as §1

A short description of experiment [8]: qHTS profiling of the MIPE4 collection as inhibitors of Plasmodium falciparum (HB3) proliferation (AID 743347).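 Also: plate controls were DMSO vehicle wells for no effect and artemisinin wells for full effect.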 Conditions: P. falciparum HB3 in erythrocytes, SYBR Green DNA, 72 h; at 28.5 µM (top of the series) unless noted. In short, it runs like this: as §1
A short description of experiment [9]: qHTS profiling for inhibitors of Plasmodium falciparum (HB3) proliferation (AID 743324).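 Also: 100% = DMSO vehicle wells and 0% = artemisinin-treated control wells.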 The settings on record: Plasmodium falciparum HB3 blood-stage proliferation; at 28.7 µM (top of the series). Put shortly:
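SYBR Green fluorescence (485 ex/535 em) of lysed cultures, incubated overnight at room temperature in the dark, quantifies parasite DNA. Infected erythrocytes at 0.3% parasitemia and 2.5% hematocrit were exposed 72 h; values normalized to DMSO and 0.29 uM artemisinin controls.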

`CC(=O)SC[C@@H](C)C(=O)N1CCC[C@H]1C(=O)N[C@@H](Cc1ccccc1)C(=O)O`: the remaining parasite growth % (stronger effect = lower value) in experiment [1] worked out at 106%. In addition, in [2], the activity, percent of control was 103%. Further, the parasite growth, % of DMSO control in experiment [3] stood at 100%. Further, the parasite growth remaining, % of DMSO control (lower = more inhibition) in experiment [4] was found to be 102%. Further, the cell viability, % of control (lower = more cytotoxic) in experiment [5] stood at 132%. In addition, the viability (% of control) in [6] stood at 123%.

`Cn1c(=O)n(-c2ccc(C(C)(C)C#N)cc2)c2c3cc(-c4cnc5ccccc5c4)ccc3ncc21`: the remaining parasite growth % (stronger effect = lower value) in [1] was 1.17%. Further, the activity, percent of control in experiment [2] came out at 10.2%. This compound came in with a parasite growth, % of DMSO control in experiment [3] of 5.06%. Moreover, the parasite growth remaining, % of DMSO control (lower = more inhibition) in experiment [4] came to 7.73%. The compound further yielded a parasite growth, % of control (lower = inhibition) in experiment [7] of 6.52%. The same compound showed a growth, % of control in experiment [8] of 2.31%. Moreover, the cell viability, % of control (lower = more cytotoxic) in experiment [5] is 8.42%. For the same compound, in [6], the viability (% of control) came out at 11.9%.

For the compound `Cc1cn2c(-c3cn[nH]c3)cnc2c(Nc2ccc(C(=O)N3CCNCC3)cc2F)n1`, the remaining parasite growth % (stronger effect = lower value) in experiment [1] was 19.1%. Besides, the activity, percent of control in experiment [2] was found to be 12.6%. Moreover, the remaining proliferation (% of control), lower = more inhibition in [9] stood at 11.9%. In [3], this compound displayed a parasite growth, % of DMSO control of 5.87%. Further, in [4], the parasite growth remaining, % of DMSO control (lower = more inhibition) is 11.4%. In [7], this compound returned a parasite growth, % of control (lower = inhibition) of 11.4%. The growth, % of control in [8] was 3.68%. In [5], the cell viability, % of control (lower = more cytotoxic) came out at 99.1%. In addition, the viability (% of control) in experiment [6] worked out at 28.2%.

As to `C=CC(=O)Nc1cccc(Oc2nc(Nc3ccc(N4CCN(C)CC4)cc3OC)ncc2Cl)c1`, the remaining parasite growth % (stronger effect = lower value) in experiment [1] amounted to 5.98%. In experiment [2], the activity, percent of control is 12.5%. This compound displayed a remaining proliferation (% of control), lower = more inhibition in experiment [9] of 6.16%. Moreover, the parasite growth, % of DMSO control in experiment [3] turned out to be 10.5%. For the same compound, the parasite growth remaining, % of DMSO control (lower = more inhibition) in experiment [4] was 15.1%. In experiment [8], this compound yielded a growth, % of control of 4.13%. The cell viability, % of control (lower = more cytotoxic) in experiment [5] was found to be 8%. In addition, the viability (% of control) in [6] was 16.3%.

Take `COc1ccc(OC)c(-c2nnc3ccc(-c4ccc(OC)c(O[C@@H]5CCOC5)c4)nn23)c1`: in [1], the remaining parasite growth % (stronger effect = lower value) is -0.0314%. Also, the activity, percent of control in [2] came to 0.138%. For the same compound, in experiment [3], the parasite growth, % of DMSO control was 5.33%. In addition, in experiment [4], the parasite growth remaining, % of DMSO control (lower = more inhibition) amounted to 6.53%. Moreover, the parasite growth, % of control (lower = inhibition) in [7] was found to be 16%. In [8], this compound gave a growth, % of control of 8.79%. The cell viability, % of control (lower = more cytotoxic) in experiment [5] turned out to be 6.73%. The viability (% of control) in experiment [6] came out at 3.56%.

Take `Cn1c2cc(S(C)=O)sc2c2cnn(Cc3cccc(N)c3)c(=O)c21` (centres undefined): the remaining parasite growth % (stronger effect = lower value) in [1] is 83.6% and 85.6%. Also, the activity, percent of control in [2] was 95% and 94.7%. For the same compound, the parasite growth, % of DMSO control in [3] is 190%. In addition, the parasite growth remaining, % of DMSO control (lower = more inhibition) in experiment [4] worked out at 102%. The parasite growth, % of control (lower = inhibition) in experiment [7] was found to be 77%. This compound also registered a growth, % of control in experiment [8] of 367%. Also, the cell viability, % of control (lower = more cytotoxic) in experiment [5] came out at 123%. For the same compound, in [6], the viability (% of control) was 100%.

As to `COc1cc2c(Nc3ccc(NC(=O)c4ccccc4)cc3)ncnc2cc1OCCCN1CCOCC1`, the remaining parasite growth % (stronger effect = lower value) in [1] is 2.34%. In addition, the activity, percent of control in experiment [2] stood at 15.5%. The compound also yielded a parasite growth, % of DMSO control in experiment [3] of 10.3%. Further, in experiment [4], the parasite growth remaining, % of DMSO control (lower = more inhibition) amounted to 21.6%. Also, the parasite growth, % of control (lower = inhibition) in [7] is 30%. In experiment [8], this compound returned a growth, % of control of 8.34%. Also, the cell viability, % of control (lower = more cytotoxic) in [5] came to 4.68%. Further, the viability (% of control) in [6] stood at 2.4%.

Turning to `COc1cc2c(Oc3ccc4[nH]c(C)cc4c3F)ncnc2cc1OCCCN1CCCC1`, in experiment [1], the remaining parasite growth % (stronger effect = lower value) is -0.853%. For the same compound, the activity, percent of control in experiment [2] was found to be 1.27%. The compound also showed a remaining proliferation (% of control), lower = more inhibition in experiment [9] of 0.351%. The same compound showed a parasite growth, % of DMSO control in experiment [3] of 6.49%. For the same compound, in [4], the parasite growth remaining, % of DMSO control (lower = more inhibition) was 8.16%. In experiment [7], this compound displayed a parasite growth, % of control (lower = inhibition) of 15.9%. In experiment [8], the growth, % of control came to 6.98%. Also, in experiment [5], the cell viability, % of control (lower = more cytotoxic) is 7.59%. In addition, the viability (% of control) in experiment [6] came to 6.46%.
